From PubChem BioAssay AID651820 (National Center for Advancing Translational Sciences (NCATS), 2012)
Out of some 340,000 compounds screened, about 12,000 (3.5%) were called active. Entries that show only a call come without a potency. Not shown: some 18% with an inconclusive outcome. Only a selection was taken, and actives are over-represented in it overall. Values without a mark were called inactive. Calls follow the shape of the dose curve; as a rule, active = well fitted inhibition curve with a large enough effect; inconclusive = small, poorly fitted or top-dose-only effect, or another doubt; inactive = no such curve, though single readings can be large or run the other way.

experiment: qHTS Assay for Inhibitors of Hepatitis C Virus (HCV); conditions: Huh7.5.1 HCVcc-Cre infection, luciferase reporter, 44 h; series mostly up to 41.8 µM
Procedure, shortened: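 Reporter virus HCVcc-Cre (~0.5 moi) infects cells exposed to compound; seeding density 1,000 cells/well with 4 h settling beforehand. Luminescence, 15 sec read, taken 44 h post-infection following a 15 min RT substrate incubation.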
Potency is read from the fitted curve at half-maximal effect.

Compound	Potency	activity change, negative = inhibition
Oc1ccc(-c2nnc(Nc3ccccc3)c3ccccc23)cc1	inactive	–
COc1cc(-c2n[nH]c(=S)n2Cc2ccccc2)cc(OC)c1OC	inactive	–
CCCCNC(=O)N(O)C1N(/N=C/c2ccccc2O)C(=S)SC1(C)C (stereo unspecified)	7.08 µM (active)	–
O=C(Nc1ccc2ccccc2c1[N+](=O)[O-])c1ccccc1	inactive	–
COc1ccccc1-c1nn(Cc2ccccc2)cc1C(=O)N1CCN(c2ncccn2)CC1	inactive	–
Cc1ccc(S(=O)(=O)Nc2ccc(F)c(S(=O)(=O)N3CCOCC3)c2)cc1	inactive	–
CCCOc1ccc(C(=O)C(CCC(CNCC)C(=O)c2ccc(OCCC)cc2)CNCC)cc1 (stereo unspecified)	5.01 µM (active)	–
O=C1CC(C(=O)O)NC(=S)N1 (stereo unspecified)	inactive	–
O=C(NCCCc1ccccc1)C(=O)NCC1OCCN1S(=O)(=O)c1ccccc1 (stereo unspecified)	inactive	–
O=C(/C=C/NNC(=O)c1cccc(Br)c1)c1ccccc1	10 µM (active)	–
CCN1C[C@@H]2[C@@H]3C(=O)N(C)C(=O)[C@@H]3[C@](C)(C1=O)N2C(=O)c1ccccc1	inactive	–
Cc1cc(NC(=O)CSc2nc3ccccc3n2CC(C)C)no1	inactive	–
Cc1ccc(S(=O)(=O)N(C)C)cc1NC(=O)COC(=O)/C=C/c1cccs1	inactive	–
Cc1ccc(SCC(=O)c2cc(C)c(OC(=S)N(C)C)c(C)c2)cc1	11.2 µM (active)	–
COc1ccc(CNS(=O)(=O)c2ccc(NC(=O)N3CCCCC3)cc2)cc1	8.91 µM (active)	–
O=C1OC(Cc2ccccc2)C(c2ccccc2)C1=O (stereo unspecified)	inactive	–
O=C(O)CSCC(=O)Nc1cccc(C(F)(F)F)c1	inactive	–
Cc1ccc(NC(=O)C(C)Sc2nnc(C3CC3)n2C2CC2)cc1S(=O)(=O)N1CCOCC1 (stereo unspecified)	inactive	–
CC(=NNC(=O)c1ccncc1)c1ccc(Cl)c(Cl)c1	inactive	–
CCOc1ccccc1Nc1nnc(SCC(=O)NCC2CCCO2)s1 (stereo unspecified)	inactive	–
Fc1ccc(/C=N/Nc2nc(-c3cccnc3)nc3ccccc23)cc1	inactive	–
CC(=O)NC12CC3CC(C1)CC(C(=O)N1CCN(S(=O)(=O)c4cccs4)CC1)(C3)C2	inactive	–
CN(CCNC(=O)c1cc2c(-c3ccccc3F)nn(C)c2s1)C1CCCCC1	12.6 µM (active)	–
C/C=C/c1ccc(OCCCCN2CCC(C)CC2)c(OC)c1	14.1 µM (active)	–
CC1CCCCC12NC(=O)N(CC(=O)OCc1c(F)cccc1Cl)C2=O (stereo unspecified)	inactive	–
C[C@@H]1ON(C)[C@H]2C[C@H]3c4cc(N5CCN(C)CC5)ccc4CCN3C(=O)[C@@H]12	inactive	–

Compound	Potency	activity change, negative = inhibition
COCCN(CCOC)S(=O)(=O)NC[C@H]1O[C@@H](n2cnc3c(N)ncnc32)[C@H](O)[C@@H]1O	inactive	–
CC(Sc1nnc(-c2cccs2)n1C1CC1)C(=O)NCC1CCCO1 (stereo unspecified)	inactive	–
Nc1c(C(=O)c2cccs2)sc2nsc(SCCN3CCCCC3)c12	10 µM (active)	–
Cc1ccc(NC(=O)Cn2cnc3c(OCc4ccccc4)ncnc32)cc1C	inactive	–
CCOc1ccc(-n2c(SCC(=O)Nc3ccc(OC)cc3)nc3sc4c(c3c2=O)CCN(C)C4)cc1	11.2 µM (active)	–
OC(COc1ccccc1)Cn1cc(Br)cn1 (stereo unspecified)	inactive	–
CCC(=O)N(CCc1ccccc1)Cc1cc2cc(C)ccc2[nH]c1=O	inactive	–
CC1CCc2c(sc3nc4n(c(=O)c23)CCS4)C1 (stereo unspecified)	inactive	–
CCOc1ccc(CCNC(=O)COC(=O)c2c(OC)cccc2OC)cc1OCC	inactive	–
CCCn1c(=NC(C)=O)c(C(=O)OCC)cc2c(=O)n3ccccc3nc21	inactive	–
COc1ccc(NC(=O)Nc2ccc3c(c2)C(=O)N([C@H](C)CO)C[C@H](C)[C@@H](CN(C)C(=O)Nc2ccc4c(c2)OCO4)O3)cc1	inactive	–
COc1cccc(NC(=O)CN(C)C(=O)c2cc(C3CC3)nn2-c2ccccc2)c1	inactive	–
O=C(Nc1cccc(C(F)(F)F)c1)c1ccc(N2CCNCC2)c([N+](=O)[O-])c1	12.6 µM (active)	–
CC1CCN(C(=O)COC(=O)CCC(=O)c2cccs2)CC1	inactive	–
COc1cc(CN2CCC(C(N)=O)CC2)ccc1OCc1ccccc1	inactive	–
CC[C@@H](C)[C@@H]1CN([C@@H](C)CN2CCC[C@H]2CN2C(N)=NC[C@H]2C(C)C)C(=N)N1CCc1ccc(Cl)c(Cl)c1	inactive	–
COCCN(C(=O)C(C)N1C(=O)c2ccccc2C1=O)c1c(N)n(CC(C)C)c(=O)[nH]c1=O (stereo unspecified)	inactive	–
Cn1cccc1C(=O)OCC(=O)NCCc1ccccc1	inactive	–
Cc1ccc(S(=O)(=O)CCC(=O)OCC(=O)NCCc2ccc(S(N)(=O)=O)cc2)cc1	inactive	–
COCC(=O)N1CCc2ccc(NC(=O)c3ccccc3Cl)cc2C1	inactive	–
Cc1ccc(-c2nn(-c3ccccc3)cc2C(=O)NC2CCC(O)CC2)cc1 (stereo unspecified)	inactive	–
COc1cccc(CNS(=O)(=O)c2ccc3c(c2)CC(C)N3C(C)=O)c1 (stereo unspecified)	inactive	–
Cc1ccc(NC(=O)C2CCCN(S(=O)(=O)c3c(C)noc3C)C2)c(C)c1 (stereo unspecified)	inactive	–
CC1O[C@H](OC2C(COC3OC(CO)C(O)[C@H](O)C3O)OC(OC3CC[C@]4(C)C(CC[C@@]5(C)[C@@H]4C=C[C@]46OC[C@@]7(CCC(C)(C)C[C@H]74)C(O)C[C@@]56C)C3(C)C)C(O)C2O)C(O)C(O)C1O (stereo partly specified)	inactive	–
COc1ccc(CC(=O)Nc2ccccc2NC(=O)c2ccco2)cc1OC	inactive	–
CC[C@]1(C(=O)OC)[C@H]2C(=O)N(C)C(=O)[C@H]2[C@H]2CN(C)C(=NCc3ccccc3)N21	inactive	–

Compound	Potency	activity change, negative = inhibition
Cc1c(Cc2ccccc2)c(=O)oc2cc(OCC(N)=O)ccc12	inactive	–
COc1cccc(N2CCN(CC(=O)Nc3ccnn3C3CCCC3)CC2)c1	10 µM (active)	–
CN(CC(=O)Nc1cccc(F)c1)C(=O)CC1CCCC1	inactive	–
FC(F)(F)c1cccc(Nc2ncnc3ccccc23)c1	inactive	–
Cc1ccc(NC(=O)Cn2c(C)csc2=O)cc1	inactive	–
COC1=NC2=NCCN2C(OC)=N1	inactive	–
COc1cc(OC)cc(-c2c(-c3ccc(F)cc3)c3cc(-c4ccc5cc[nH]c5c4)ccc3n2C)c1	10 µM (active)	–
COc1ccc(OC)c(/C=N/NC(=O)c2ccc[n+](CC(=O)c3ccccc3)c2)c1	inactive	–
O=C(CC1SC(N2CCCC2)=NC1=O)Nc1ccc(C(=O)NCCc2ccc(F)cc2)cc1 (stereo unspecified)	inactive	–
Cc1cc2cc(CNC(=O)c3ccc(S(=O)(=O)N4CCOCC4)cc3)ccc2[nH]1	inactive	–
COc1ccccc1Oc1nc(-c2cccnc2)nc2ccccc12	inactive	–
Cc1ccc(C(=O)NCC(c2cccs2)N(C)C)cc1S(=O)(=O)N1CCOCC1 (stereo unspecified)	inactive	–
Cc1ccc(S(=O)(=O)N2CCN(c3ncnc4ccccc34)CC2)cc1	8.91 µM (active)	–
CCN1C[C@@H]2[C@@H]3C(=O)N(Cc4ccccc4)C(=O)[C@@H]3[C@](Cc3ccccc3)(C(=O)OC)N2C1=NC1CCCCC1	–	11.2% [at 8.37 µM]
COc1ccc([C@@H]2[C@@H]3C(=O)N(C(C)(C)C)C(=O)[C@@H]3[C@]3(Cc4ccccc4)C(=O)N(c4cccc(Br)c4)C(=O)N23)cc1	inactive	–
O=C(O)c1ccc(Cn2cnc3c(=S)nc[nH]c32)cc1	inactive	–
Cc1cc(NC(=O)COc2ccccc2C#N)no1	inactive	–
Cc1ccsc1C(=O)NCCc1ccco1	inactive	–
CCc1cc2c(N3CCN(c4nnc(CC)s4)CC3)ncnc2s1	7.08 µM (active)	–
CC(C)(C)OC(=O)NNc1c2ccccc2nc2ccccc12	2.82 µM (active)	–
COc1cccc(NC(=O)CSc2nccn(-c3ccc4c(c3)OCCO4)c2=O)c1	inactive	–
CCn1nc(C(=O)Nc2ccc(N3CCOCC3)cc2)c2ccccc2c1=O	inactive	–
O=C(NOCc1ccccc1)c1cccc([N+](=O)[O-])c1	inactive	–
CC(=O)Nc1ccc(NC(=O)C(C)OC(=O)C2CC(=O)N(CCc3ccccc3)C2)cc1 (stereo unspecified)	inactive	–
O=C(NCc1ccc(Cl)cc1)C(=O)NCC1CCCN1S(=O)(=O)c1cccs1 (stereo unspecified)	inactive	–
CCC(C)n1c(-c2cc(OC)c(OC)c(OC)c2)nc2nc3ccccc3nc21 (stereo unspecified)	15.8 µM (active)	–

Compound	Potency	activity change, negative = inhibition
CC1=CC(C)(C)N(C(=O)CSc2nnc(-c3ccccc3)o2)c2ccc(C)cc21	11.2 µM (active)	–
O=C(COC(=O)c1c(Cl)cccc1Cl)Nc1cccc(S(=O)(=O)NC2=NCCCCC2)c1	inactive	–
CCN(C(=O)CSc1nnc(-c2ccc(OC(F)F)cc2)n1N)C1CCS(=O)(=O)C1 (stereo unspecified)	inactive	–
COc1ccccc1CNC(=O)COC(=O)c1cccs1	inactive	–
CC1(C)Cc2cccc(OCC(=O)N3CCN(c4ccc([N+](=O)[O-])cc4)CC3)c2O1	10 µM (active)	–
O=C(Nc1cccc(C(F)(F)F)c1)c1cnccn1	inactive	–
Cc1ccc(C2CCN(C(=S)Nc3cccc(Cl)c3)C2)cc1 (stereo unspecified)	12.6 µM (active)	–
Cn1c(CCN2CCCC2)nc2cc(NS(=O)(=O)c3ccccc3)ccc21	inactive	–
O=C(Cc1ccccc1)n1nc(-c2ccccc2)nc1NCc1ccco1	inactive	–
CC(Nc1nc(N2CCN(CCO)CC2)nc2ccccc12)c1ccccc1 (stereo unspecified)	inactive	–
COc1ccc(C(=O)NCC2CCCN2S(=O)(=O)c2cccs2)cc1OC (stereo unspecified)	inactive	–
COc1ccc(-c2c(C#Cc3ccccc3)c3ccccc3n2C)cc1	inactive	–
CCOc1ccc(Br)cc1S(=O)(=O)N1CCC(C(=O)O)CC1	inactive	–
CC[n+]1cc(C)ccc1/C=C/c1ccc(N(C)C)cc1	5.62 µM (active)	–
Cc1cc(OCC(=O)NC2CCN(C)CC2)ccc1[N+](=O)[O-]	inactive	–
Oc1cccc(/C=N/Nc2ccc(Cl)nn2)c1O	2.51 µM (active)	–
CCOc1ccc(C(=O)Nc2ccc(S(=O)(=O)Nc3cc(C)on3)cc2)cc1	1.12 µM (active)	–
Cc1cnc(NC(=O)c2ccc(Cl)nc2)s1	inactive	–
O=C1c2ccccc2[C@@H]2C[C@@H](O)[C@H](Nc3ccccc3Cl)CCN12	inactive	–
C[C@@H]1NS(=O)(=O)c2cc(Cl)ccc2O[C@@H]1c1ccccc1	inactive	–
COc1ccc(CCNc2ncnc3nc[nH]c23)cc1OC	11.2 µM (active)	–
COc1ccc(-c2c(C)cc3oc(=O)cc(-c4ccccc4)c3c2C)cc1C=O	inactive	–
C[C@]12CC[C@H](O)CC1=CCC1C2CC[C@@]2(C)C1CC[C@@H]2NC(=O)CCC(=O)O (stereo partly specified)	inactive	–
